From PubChem BioAssay (Tox21)
Values joined by “and” are separate entries in the source; they are usually repeats but may differ in a detail not shown here. Equal values may be shown once. Results filed as inconclusive are left out. Entries that show only a call come without a potency. The source holds several records for some structures; these can differ, active in one and inactive in another. Active and inactive are the calls of the source. Unless noted, the call rests on the fitted dose curve; in most records, active means well fitted curve in the direction sought with a large enough effect in the repeat runs; inconclusive means weak or mixed curves; inactive means no such curve, though single readings can be large; an effect the other way counts as inactive or inconclusive.

What was measured:
[1] = qHTS assay to test for compound auto fluorescence at 535 nm (green) in HEK293 cells (AID 720680)
[2] = qHTS assay to test for compound auto fluorescence at 460 nm (blue) in HEK293 cell free culture (AID 720681)
Procedure, shortened: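 Test compounds were pinned into cell-free culture medium (DMEM with 10% FBS) and fluorescence was read directly at Ex/Em 405/460 nm. Signals were expressed as fluorescence equivalents of triamterene, with DMSO vehicle as control.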

[3] = qHTS assay to test for compound auto fluorescence at 535 nm (green) in HEK293 cell free culture (AID 720682)
Procedure, shortened: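 Intrinsic compound fluorescence is measured in culture medium containing 10% FBS, with excitation at 485 nm and detection at 535 nm, referenced to fluorescein.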

[4] = qHTS assay to test for compound auto fluorescence at 590 nm (red) in HEK293 cell free culture (AID 720683)
Procedure, shortened: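 Tox21 10K library compounds were pinned into cell-free DMEM with 10% FBS and fluorescence was read at excitation 540 nm. Activity is expressed as Rose Bengal sodium equivalency.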

[5] = qHTS assay to test for compound auto fluorescence at 590 nm (red) in HepG2 cell free culture (AID 720684)
Procedure, shortened: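 Measured in medium alone (MEM containing 10% FBS) following pintool addition of compound; emission at 590 nm with 540 nm excitation, referenced to Rose Bengal sodium.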

[6] = qHTS assay to test for compound auto fluorescence at 460 nm (blue) in HepG2 cell free culture (AID 720685)
Procedure, shortened: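 Compound (23 nL) or DMSO pinned into cell-free MEM with 10% FBS; blue fluorescence read at 405/460 nm excitation/emission, expressed as auto-fluorescence equivalency to triamterene.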

[7] = qHTS assay to test for compound auto fluorescence at 535 nm (green) in HepG2 cell free culture (AID 720686)
[8] = qHTS assay to test for compound auto fluorescence at 460 nm (blue) in HepG2 cells (AID 720687)
Procedure, shortened: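 Cells (2,000/well in MEM with 10% FBS) attached overnight at 37 C, then were exposed to compound or DMSO for 1 hr at 37 C, 5% CO2. Fluorescence read at Ex/Em 405/460 nm, expressed as triamterene-equivalent signal.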

[9] = qHTS assay to identify small molecule antagonists of the glucocorticoid receptor (GR) signaling pathway - cell viability counter screen (AID 720693); further: nearly all actives have a fitted effect of over 55% in size; further: potency means the concentration at half of the fitted maximal effect
[10] = qHTS assay for identifying genotoxic compounds that show differential cytotoxicity against isogenic chicken DT40 cell lines with known DNA damage response pathways - wild type cell line (AID 743012); further: nearly all actives have a fitted effect of over 60% in size; further: potency means the concentration at half of the fitted maximal effect
Procedure, shortened: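 Wild-type DT40 cells (300/well) exposed to compounds for 40 hours at 37 C/5% CO2. Viability read by CellTiter-Glo luminescence after 30 min at room temperature.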

[11] = qHTS assay for identifying genotoxic compounds that show differential cytotoxicity against isogenic chicken DT40 cell lines with known DNA damage response pathways - Rev3 mutant cell line (AID 743014); further: nearly all actives have a fitted effect of over 55% in size; further: potency means the concentration at half of the fitted maximal effect
[12] = qHTS assay for identifying genotoxic compounds that show differential cytotoxicity against isogenic chicken DT40 cell lines with known DNA damage response pathways - Rad54/Ku70 mutant cell line (AID 743015); further: nearly all actives have a fitted effect of over 60% in size; further: potency means the concentration at half of the fitted maximal effect
[13] = qHTS assay to identify small molecule antagonists of the androgen receptor (AR) signaling pathway - cell viability counter screen (AID 743033; further: nearly all actives have a fitted effect of over 45% in size; further: potency means the concentration at half of the fitted maximal effect)
[14] = qHTS assay to identify small molecule antagonists of the androgen receptor (AR) signaling pathway using the MDA cell line - cell viability counter screen (AID 743041; further: nearly all actives have a fitted effect of over 45% in size)
Procedure, shortened: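 Viability counter screen run alongside the AR antagonist reporter: cells seeded 5 h before compound, R1881 added, 16 h incubation at 37C without CO2, fluorescent CellTiter-Fluor signal quantified.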

[15] = biological target: Androgen receptor (Homo sapiens) (UniProt P10275); assay: qHTS assay to identify small molecule antagonists of the androgen receptor (AR) signaling pathway using the MDA cell line (AID 743042; further: nearly all actives have a fitted effect of over 55% in size)
Sequence of Androgen receptor (Homo sapiens) (P10275 whole entry, looked up): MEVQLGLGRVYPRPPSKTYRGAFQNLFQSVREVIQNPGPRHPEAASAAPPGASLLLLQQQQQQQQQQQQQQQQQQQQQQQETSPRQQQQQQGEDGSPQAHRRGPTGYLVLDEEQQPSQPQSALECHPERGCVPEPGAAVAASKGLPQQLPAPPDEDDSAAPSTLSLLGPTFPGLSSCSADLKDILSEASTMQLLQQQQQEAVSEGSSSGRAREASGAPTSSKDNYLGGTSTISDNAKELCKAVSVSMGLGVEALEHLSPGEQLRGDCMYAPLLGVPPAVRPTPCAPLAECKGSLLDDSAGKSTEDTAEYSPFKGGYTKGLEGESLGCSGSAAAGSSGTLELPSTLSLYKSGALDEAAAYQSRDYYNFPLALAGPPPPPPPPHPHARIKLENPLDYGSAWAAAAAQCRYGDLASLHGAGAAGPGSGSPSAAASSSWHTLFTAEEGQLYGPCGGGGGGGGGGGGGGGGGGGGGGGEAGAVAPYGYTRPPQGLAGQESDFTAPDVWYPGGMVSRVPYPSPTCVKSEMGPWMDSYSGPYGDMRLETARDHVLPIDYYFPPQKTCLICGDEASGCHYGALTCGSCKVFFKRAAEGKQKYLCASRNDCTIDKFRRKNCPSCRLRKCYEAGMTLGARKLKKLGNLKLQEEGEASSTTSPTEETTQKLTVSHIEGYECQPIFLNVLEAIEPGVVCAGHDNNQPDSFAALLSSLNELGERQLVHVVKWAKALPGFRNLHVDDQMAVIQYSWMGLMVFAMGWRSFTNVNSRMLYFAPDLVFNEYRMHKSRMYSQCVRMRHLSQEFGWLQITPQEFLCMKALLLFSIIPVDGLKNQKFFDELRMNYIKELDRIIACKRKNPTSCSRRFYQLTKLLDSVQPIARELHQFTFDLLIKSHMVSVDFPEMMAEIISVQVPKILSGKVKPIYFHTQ
Procedure, shortened: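 MDA-kb2 cells (human breast carcinoma, stably carrying an MMTV-luciferase reporter responsive to AR and GR) were plated at 3,000 cells/well and preincubated 5 hr at 37C, then given compound plus R1881 agonist for 16 h. ONE-Glo luminescence was read.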

[16] = biological target: Androgen receptor (Homo sapiens) (UniProt P10275); assay: qHTS assay to identify small molecule antagonists of the androgen receptor (AR) signaling pathway (AID 743035; active means well fitted inhibition curve with a large enough effect in the signal ratio in the repeat runs, not every such curve was filed as active; the % refers to the signal ratio)
Procedure, shortened: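 HEK293 cells stably carrying UAS-beta-lactamase reporter, 2,000/well, given compounds plus R1881 agonist and incubated 16 h at 37C. LiveBLAzer B/G FRET substrate then added for 2 h at room temperature before fluorescence reading.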

[17] = biological target: Androgen receptor (Homo sapiens) (UniProt P10275); assay: qHTS assay to identify small molecule agonists of the androgen receptor (AR) signaling pathway (AID 743036; active means well fitted activation curve with a large enough effect in the signal ratio in the repeat runs, with a control signal flat, not every such curve was filed as active; the % refers to the signal ratio)
Procedure, shortened: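 Agonist activity was scored by beta-lactamase reporter fluorescence in stably transfected HEK293 cells exposed to compounds for 16 h at 37C and 5% CO2. Substrate loading took 2 h at room temperature.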

[18] = biological target: Androgen receptor (Homo sapiens) (UniProt P10275); assay: qHTS assay to identify small molecule agonists of the androgen receptor (AR) signaling pathway using the MDA cell line (AID 743040; further: nearly all actives have a fitted effect of over 20% in size)
Procedure, shortened: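 Luminescence from ONE-Glo, read after 30 min at room temperature, reflects MMTV-driven luciferase in MDA-kb2 cells (AR- and GR-responsive). Treatment lasted 16 h at 37C, 0% CO2.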

[19] = biological target: Glucocorticoid receptor (Homo sapiens) (UniProt P04150); assay: qHTS assay to identify small molecule agonists of the glucocorticoid receptor (GR) signaling pathway (AID 720691; active means well fitted activation curve with a large enough effect in the signal ratio in the repeat runs, not every such curve was filed as active; the % refers to the signal ratio)
Sequence of Glucocorticoid receptor (Homo sapiens) (P04150 whole entry, looked up): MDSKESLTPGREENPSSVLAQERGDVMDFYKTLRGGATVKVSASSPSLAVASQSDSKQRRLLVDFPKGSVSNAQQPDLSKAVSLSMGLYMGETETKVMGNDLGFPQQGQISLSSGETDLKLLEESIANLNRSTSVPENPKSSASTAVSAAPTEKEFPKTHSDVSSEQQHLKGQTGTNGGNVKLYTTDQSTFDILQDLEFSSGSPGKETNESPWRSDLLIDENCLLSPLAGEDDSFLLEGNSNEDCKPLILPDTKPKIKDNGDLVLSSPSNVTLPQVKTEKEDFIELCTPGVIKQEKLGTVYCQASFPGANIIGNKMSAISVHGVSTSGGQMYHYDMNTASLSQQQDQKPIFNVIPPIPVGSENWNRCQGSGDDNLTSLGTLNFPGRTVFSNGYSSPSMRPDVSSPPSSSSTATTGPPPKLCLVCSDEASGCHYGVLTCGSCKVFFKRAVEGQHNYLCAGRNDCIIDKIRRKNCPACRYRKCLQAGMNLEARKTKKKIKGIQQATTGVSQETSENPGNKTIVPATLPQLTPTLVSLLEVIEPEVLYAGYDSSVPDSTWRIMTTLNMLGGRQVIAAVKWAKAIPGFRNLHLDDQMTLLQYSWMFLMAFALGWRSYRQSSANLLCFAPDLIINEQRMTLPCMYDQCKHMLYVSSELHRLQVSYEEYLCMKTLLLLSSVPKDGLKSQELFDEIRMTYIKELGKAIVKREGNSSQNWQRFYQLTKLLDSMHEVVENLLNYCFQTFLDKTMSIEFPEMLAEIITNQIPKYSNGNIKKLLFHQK
Procedure, shortened: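 GR-bla HeLa cells carrying a GRE-driven beta-lactamase reporter, exposed to compounds for 18 h at 37 C. Reporter activation read as fluorescence after 2 h with LiveBLAzer B/G FRET substrate at room temperature.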

[20] = biological target: Glucocorticoid receptor (Homo sapiens) (UniProt P04150); assay: qHTS assay to identify small molecule antagonists of the glucocorticoid receptor (GR) signaling pathway (AID 720692; active means well fitted inhibition curve with a large enough effect in the signal ratio in the repeat runs, not every such curve was filed as active; the % refers to the signal ratio)
Procedure, shortened: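 GR-bla HeLa cells carrying a GRE-driven beta-lactamase reporter received compound after 4 h plating, then dexamethasone (5 nM final). After 18 h at 37C, the FRET substrate was loaded for 2 h at room temperature and fluorescence read.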

SMILES	Potency [1]	Potency [2]	Potency [3]	outcome [4]	outcome [5]	Potency [6]	Potency [7]	Potency [8]	Potency [9]	Potency [10]	Potency [11]	Potency [12]	Potency [13]	Potency [14]	Potency [15]	Potency [16]	Potency [17]	outcome [18]	Potency [19]	Potency [20]
Cc1scc2c1N(C(=O)CN1CCN(C)CC1)c1ccccc1NC2=O	inactive	inactive	inactive	inactive	inactive	inactive	inactive	inactive	inactive	inactive	inactive	inactive	inactive	inactive						
O=C(Nc1ccccc1SSc1ccccc1NC(=O)c1ccccc1)c1ccccc1	inactive	inactive	inactive	inactive	inactive	inactive	inactive	inactive		2.45 µM (active) and 1.37 µM (active)	1.38 µM (active) and 1.72 µM (active)		11 µM (active) and 19.5 µM (active)							
CCN(CC)CCOc1ccc(/C(=C(\Cl)c2ccccc2)c2ccccc2)cc1	inactive	inactive	inactive	inactive	inactive	inactive	inactive	inactive		1.19 µM (active) and 140 nM (active)	422 nM (active) and 24.8 nM (active)	1.68 µM (active) and 44.2 nM (active)	15.8 µM (active)	inactive	inactive					
c1ccc2cc3c(ccc4ccccc43)cc2c1	inactive	inactive	inactive	inactive	inactive	inactive	inactive	inactive	inactive		inactive	inactive	inactive	inactive						
O=C1Nc2ccccc2C1(c1ccc(O)cc1)c1ccc(O)cc1	inactive	inactive	inactive	inactive	inactive	inactive	inactive	inactive	inactive	68.6 µM (active)	61.1 µM (active)		inactive							
Cc1cc(Cc2cc(C)cc(C(C)(C)C)c2O)c(O)c(C(C)(C)C)c1	inactive	inactive	inactive	inactive	inactive	inactive	inactive	inactive	12.4 µM (active) and 13.8 µM (active)	15.4 µM (active) and 17.2 µM (active)	13.8 µM (active) and 19.3 µM (active)		22 µM (active)							
C1COC(NC(C2CC2)C2CC2)=N1	inactive	inactive	inactive	inactive	inactive	inactive	inactive	inactive	inactive	inactive				inactive						
BrC1CCC(Br)C(Br)CCC(Br)C(Br)CCC1Br (centres undefined)	inactive	inactive	inactive	inactive	inactive	inactive	inactive	inactive		46.1 µM (active)	inactive and 41.1 µM (active)	inactive and 25.9 µM (active)	46.5 µM (active)	inactive	inactive	inactive	inactive	inactive		
CC(C)(O)CCC(C)(C)O		inactive	inactive	inactive	inactive	inactive	inactive	inactive	inactive	inactive	inactive	inactive	inactive	inactive	inactive			inactive	inactive	inactive
CCCCOCCOC(=O)c1ccccc1C(=O)OCCOCCCC	inactive	inactive	inactive	inactive	inactive	inactive	inactive	inactive	inactive		42.4 µM (active) and 27.3 µM (active)	42.4 µM (active) and 61.1 µM (active)	53.8 µM (active) and inactive	inactive						
